Screens as filed in PubChem BioAssay.
A selection: hits, their analogues and other compounds. The true share with any hit is near 3.7%.
TIM10 inh: growth inhibitors of TIM10 yeast strain | S. cerevisiae TIM10 strain growth, BacTiter-Glo luminescence, 24 h | inhibition, % at 10 µM | hit rate 1.4% among 330,000;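 active = inhibition of 40% or more at the single tested concentration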;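 note: wild-type TIM10 isogenic control strain grown at permissive 25 °C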
V-ATPase pH: alters yeast V-ATPase proton transport; S. cerevisiae, pHLuorin cytosolic pH fluorescence; response, % at 10 µM; hit rate 0.37% among 350,000; in the data active = response mostly above about 7.3%, no sharp cut-off; inactive = mostly below about 5.4%; note: actives read high
PfHsp90 set2: inhibits growth of yeast expressing Plasmodium falciparum Hsp90; S. cerevisiae expressing PfHsp90, BacTiter-Glo ATP, 48 h; yeast lacking PDR1 and PDR3 efflux regulators; inhibition, % at 9.4 µM; hit rate 0.32% among 310,000;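 active = every replicate shows inhibition above about 80%, whatever the replicate mean, limit read from the data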;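 note: 0% = DMSO neutral controls and 100% = 20 µM radicicol positive controls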
tim10-1 inh: inhibits growth of tim10-1 mutant yeast; S. cerevisiae tim10-1 ts strain growth, BacTiter-Glo, 24 h; inhibition, % at 20 µM; hit rate 2.2% among 330,000;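 active = inhibition of at least 40%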;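 note: mutant grown at 25 °C; 0% = DMSO wells with yeast and 100% = wells holding no yeast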
tim23-1 inh: tim23-1 yeast growth inhibition; S. cerevisiae tim23-1 growth, BacTiter-Glo luminescence, 24 h; inhibition, % at 20 µM; hit rate 1.3% among 330,000; AID 463212;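 active = growth inhibition of the mutant yeast at or above 50%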;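 note: temperature-sensitive mutant grown at 25 °C; plate controls were DMSO-treated mutant yeast for no effect and medium wells lacking yeast for full effect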
tim10-1 confirm: tim10-1 yeast growth inhibition, confirmed. shares compounds with tim10-1 inh. S. cerevisiae tim10-1 ts strain growth, BacTiter-Glo, 24 h. inhibition, % at 20 µM. hit rate 56% among 7,400. AID 463213;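 active = inhibition of yeast growth at or above a set limit in either of two repeat tests at 20 µM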;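 note: tim10-1 mutant grown at permissive 25 °C to find synthetic lethal compounds; 0% = DMSO yeast wells and 100% = medium wells without yeast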
tim10 confirm: confirmation of TIM10 yeast growth inhibitors; shares compounds with TIM10 inh; S. cerevisiae tim10 strain growth, BacTiter-Glo luminescence, 24 h; inhibition, % at 10 µM; hit rate 63% among 4,600;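 active = inhibition of yeast growth at or above a set limit in either of two replicates at 10 µM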;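 note: this counterscreen used the strain with wild-type TIM10; 0% = yeast with DMSO and 100% = medium wells lacking yeast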
tim23-1 confirm: confirmation of tim23-1 mutant yeast growth inhibitors. AID 463218. inhibition, % at 20 µM. S. cerevisiae tim23-1 growth, BacTiter-Glo luminescence, 24 h. hit rate 83% among 4,400. shares compounds with tim23-1 inh;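 active = inhibition above about 39% in either of two replicate wells at 20 µM, limit read from the data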;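 note: temperature-sensitive tim23-1 mutant grown at 25 °C; 0% = DMSO wells with yeast and 100% = medium wells without yeast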
Numbers without * were called inactive; / = not tested or not shown.

SMILES	TIM10 inh	V-ATPase pH	PfHsp90 set2	tim10-1 inh	tim23-1 inh	tim10-1 confirm	others
O=C1NC(=O)C2(C(=O)N1)C(c1ccc(F)cc1)NC(=S)NC2c1ccc(F)cc1 (centres undefined)	0.7	1.7	-36.5	8.9	14.1	/
CCC(=NCc1ccco1)c1c(O)n(-c2ccc(Cl)cc2)c(=O)[nH]c1=O	21.0	3.4	4.6	12.7	16.9	/
COc1ccc(CN2C(=O)NC(=O)/C(=C/c3ccc([N+](=O)[O-])s3)C2=O)cc1	81.7*	132.8*	101.1*	67.1*	58.8*	74.5*	tim10 confirm=24.3;tim23-1 confirm=75.2*
CC/C(=N\NC(=O)c1ccccc1)c1c(O)n(C2CCCCC2)c(=O)[nH]c1=O	4.4	0.5	-4.1	11.4	4.7	/
NC(=O)c1ccc(OCCC(O)N2CC=C(c3ccc(F)cc3)CC2)cc1 (centres undefined)	-12.4	-3.0	-2.4	-20.4	-49.3	/
CCCNC(=O)c1c(N)n(CC2CCCO2)c2nc3ccccc3nc12 (centres undefined)	26.0	-2.9	/	44.5*	30.7	13.8
Brc1ccc2[nH]cc(/C=N/N3CCCCC3)c2c1	17.7	-1.1	-6.8	42.5*	47.3	21.8
CCN(CC)c1ccc(N=Cc2c(O)n(-c3ccccc3)c(=O)[nH]c2=O)cc1	41.0*	2.4	-1.3	26.8	19.6	/	tim10 confirm=18.9
COC(=O)C1=C(c2ccc(F)cc2OCc2ccccc2)C[C@@H]2CC[C@H]1N2C(=O)NCCOc1ccc(OC)cc1	6.9	2.4	23.1	6.0	20.6	/
O=P(Nc1ccccc1Cl)(c1ccccc1)c1nc2c(s1)CCCC2 (centres undefined)	41.2*	-2.4	-6.6	37.2	35.5	/	tim10 confirm=21.3
COc1cc(/C=C/[N+](=O)[O-])ccc1O	18.8	-3.8	-15.2	43.3*	77.0*	18.2	tim23-1 confirm=75.5*
CC(=O)OC[C@]12CCC(C)=C[C@H]1O[C@@H]1[C@H](O)[C@@H](OC(C)=O)[C@@]2(C)[C@]12CO2	26.3	-0.8	/	54.3*	25.7	48.7*
CCn1nc(/C=C/c2ccccc2)nc2c(=O)n(C)c(=O)nc1-2	95.9*	-0.7	74.8	92.6*	93.0*	94.6*	tim10 confirm=97.7*;tim23-1 confirm=91.3*
CCc1ccccc1NC(=O)CSc1nnc([C@@H](N)Cc2c[nH]c3ccccc23)o1	29.1	-2.1	-2.2	22.7	26.2	/
O=C1Nc2ccc(Br)cc2C(c2ccccc2Cl)=NC1O (centres undefined)	-8.9	-0.2	4.0	-5.8	-1.3	/
CC(c1ccccc1F)n1cc(C(=O)Nc2ccc3nc[nH]c3c2)nn1 (centres undefined)	-3.6	0.0	-1.4	8.9	3.8	/
COc1cc(/C=C(/C)[N+](=O)[O-])ccc1OCc1ccccc1Cl	51.5*	-2.6	-30.5	49.0*	52.3*	35.6*	tim10 confirm=43.5*;tim23-1 confirm=71.2*
CCOc1ccc(N2C(=O)NC(=O)/C(=C\c3cc(OC)c(OC)cc3[N+](=O)[O-])C2=O)cc1	21.8	-0.2	-7.8	21.9	5.6	/
Cc1ccc(Cn2nnnc2CN2CCC(n3nnc4cc(C(F)(F)F)ccc43)CC2)cc1	33.2	4.9	/	36.1	18.3	/
N#CC(C#N)=NNc1ccc(-n2ccc(C(F)(F)F)n2)cc1	47.6*	2.1	-15.6	49.9*	51.0*	59.3*	tim10 confirm=23.4;tim23-1 confirm=61.2*
Cc1ccc(/C=C2\C(=O)NC(=S)N(c3ccc(F)cc3)C2=O)s1	43.1*	4.5	-6.6	69.9*	54.6*	36.0*	tim10 confirm=37.8*;tim23-1 confirm=72.0*
COC(=O)[C@@H]1C[C@]2(C(=O)O)c3ccccc3N(OOSc3ccccc3)[C@@H]2N1C(=O)OC	1.8	0.3	2.3	-5.6	-6.4	/
Cc1ccc(Cn2ccccc2=N)cc1	/	2.0	0.5	/	/	/
CN(C)c1ccc(/C=C/C=C/c2sc3ccccc3[n+]2C)cc1	21.8	-3.0	18.7	7.1	26.9	/
Cc1ccc(NC(=O)CN2C(=O)CN=C(c3ccccc3)c3cc(Cl)ccc32)cc1	11.0	5.6	13.4	45.4*	61.0*	20.1	tim23-1 confirm=52.0*
SMILES	TIM10 inh	V-ATPase pH	PfHsp90 set2	tim10-1 inh	tim23-1 inh	tim10-1 confirm	others
COC(=O)C1=C(c2ccc(Cl)c(C(F)(F)F)c2)C[C@@H]2CC[C@H]1N2C(=O)NCCOc1ccccc1Cl	1.1	-3.4	-75.9	12.3	26.9	/
COC(=O)C(O)(c1ccc(NC(=S)NC(=O)c2ccc(Cl)cc2Cl)c(C)c1)C(F)(F)F (centres undefined)	23.1	-2.4	-9.2	52.9*	58.5*	36.9*	tim23-1 confirm=57.6*
CCN1/C(=C\C=C\C2=[N+](CC)c3ccccc3C2(C)C)C(C)(C)c2ccccc21	46.5*	5.3	13.8	42.0*	57.7*	27.7	tim10 confirm=26.9;tim23-1 confirm=40.0*
COc1ccc2nc(NC(=O)CCc3nc(C4=CCN(C)CC4)no3)sc2c1	-0.8	-4.8	-7.4	43.0*	11.6	12.8
Oc1c(Cl)c(Cl)c(Cl)c(Cl)c1Cl	39.5	-3.1	22.7	46.8*	39.3	30.8*
CCCC12CN3CN(C1)CC(CCC)(C3)C2O (centres undefined)	1.1	6.5	-0.8	-2.9	3.2	/
Cc1cc(C)n(-c2ccc(NN=C(C#N)C#N)cc2)n1	27.0	7.6	-5.8	24.0	35.7	/
COc1ccccc1N1C(=O)NC(=O)/C(=C/c2ccc([N+](=O)[O-])s2)C1=O	73.5*	125.3*	/	77.2*	67.4*	68.5*	tim10 confirm=19.1;tim23-1 confirm=70.5*
O=C1CC(N2CC=C(c3ccc(F)cc3)CC2)C(=O)N1c1ccc(F)cc1 (centres undefined)	20.1	8.8	-10.2	42.8*	39.9	25.6
NC1=NC(c2cccnc2)n2c(nc3ccccc32)N1 (centres undefined)	16.0	/	/	13.8	-6.9	/
CN1CCN(c2ncnc3nc[nH]c23)CC1	1.4	0.4	13.0	-7.9	-5.8	/
Fc1ccc(C[n+]2c(-c3ccccc3)cc(-c3ccccc3)cc2-c2ccccc2)cc1	49.4*	/	/	55.4*	41.1	51.8*	tim10 confirm=58.5*
Cc1cc(C)cc(N2C(=O)NC(=O)/C(=C\c3cccn3-c3ccccc3)C2=O)c1	17.3	2.6	-7.8	2.5	11.9	/
CN1C(=O)/C(=C/c2cccn2-c2ccc3ccccc3c2)C(=O)NC1=S	46.0*	2.4	1.6	55.7*	65.9*	52.7*	tim10 confirm=48.9*;tim23-1 confirm=63.7*
CCOC(=O)c1ccc(N2C(=O)CC(N3CC=C(c4ccc(F)cc4)CC3)C2=O)cc1 (centres undefined)	56.6*	-0.8	-9.2	63.1*	19.3	61.6*	tim10 confirm=43.8*
O=C1N[C@@H](Cc2ccccc2)C(=O)N2[C@H]1C[C@H]1c3ccccc3N(OOSc3ccccc3)[C@H]12	43.6*	-2.2	/	15.0	24.9	/	tim10 confirm=17.5
